# Results filed as inconclusive are left out. Values without a mark were called inactive. The source made the active and inactive calls. The call rests on the fitted dose curve; in most records, active means well fitted inhibition curve with a large enough effect; inconclusive means small, poorly fitted or top-dose-only effect; inactive means no such curve, though single readings can be large or run the other way. Residues, ends and D or L forms follow the SMILES beside them. *: point of attachment. Cbz = O=C(OCc1ccccc1)*
# System: Zika virus NS2B-NS3 protease (unlinked)
# Experiment: Optimization of GU AMC qHTS for Zika virus inhibitors: Unlinked NS2B-NS3 protease assay (AID 1347151); further: nearly all actives have a fitted effect of over 80% in size;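 on activity change, negative = inhibition: 0% = no-inhibitor control and -100% = no-enzyme control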
# Details: recombinant ZIKV NS2B-NS3 protease, fluorogenic AMC substrate; series mostly up to 52.5 µM; activity change, negative = inhibition: at the top concentration
# Text: Avindra Nath, Ph.D., National Institute of Neurological Disorders and Stroke (NINDS), Bethesda, MD
# Radhakrishnan Padmanabhan, Ph.D., Georgetown University (GU), Washington D.C.
# Zika Virus causes congenital defects, including microcephaly and is associated with Guillain-Barre syndrome, eningoencephalitis and myelitis in infected adult. […] Using a target-based approach, we hope to establish a screening paradigm to uncover novel, cell-active NS2B-NS3 protease (Zika Virus) specific inhibitors from NCATS' collection of small molecules using qHTS.
# Early Translation Branch (ETB)
# National Center for Advancing Translational Sciences (NCATS), Rockville, MD
# National Institute of Health (NIH), Bethesda, Maryland
# Padmanabhan lab provided the NS2B hydrophilic domain and NS3 protease domain in a noncovalent complex used for the unlinked assay. Control compound aprotinin is obtained from Thermo Scientific (#78432; Waltham, Massachusetts). NS2B-NS3 AMC substrate (Bz-Nle-Lys-Arg-Arg-AMC; Nle-KRR-AMC) purchased from Bachem (#I-1995; Torrance, CA). Ac-VKTGKR-AMC purchased from Genscript or Bachem, Ac-FAAGKR-AMC purchased from Genscript, Ac-GLVKRR-AMC purchased from Genscript, Ac-LKKR-AMC purchased from Genscript.
# GU AMC unlinked NS2B-NS3 protease qHTS protocol:
# Briefly, 3 microL of Zika virus unlinked NS2B-NS3 protease (25 nM for linked final concentration), in assay buffer (10 mM Tris-HCl pH 8.0 with 0.01% Tween 20) was dispensed into a 1,536-well solid-bottom black plate (Greiner Bio One, Monroe, NC). Twenty-three nL of compounds (final concentration range 7.28 nM to 114 microM) or control Aprotinin (final concentration range 3.47 nM to 114 microM) were transferred via Wako Pin-tool (Wako Automation, Richmond, VA). […] Plates were then read immediately on a ViewLux High-throughput CCD imager (PerkinElmer, Waltham, MA) equipped with standard UV fluorescence optics (340(30) nm excitation, 450(20) nm emission) then incubated (room temperature, protected from light) for 15 minutes (~20% conversion). The change in fluorescence intensity over the 15-minute reaction period was normalized against no-inhibitor and no-enzyme controls and the resulting percent inhibition data were fitted to a 4-parameter Hill equation. Aprotinin was used as the intraplate control.
# Potency means the concentration at half of the fitted maximal effect.
SMILES,"activity change, negative = inhibition",Potency
NC(=O)c1ccccc1,4.08%,
C[C@H]1CC2C3CCC4=CC(=O)C=C[C@]4(C)[C@@]3(Cl)[C@@H](O)C[C@]2(C)[C@@]1(O)C(=O)CO (stereo not given in full),2.24%,
O=C(O)c1ccccc1Nc1ccccc1,2.02%,
O=C(N[C@@H](Cc1ccccc1)C(=O)CCl)OCc1ccccc1,8.24%,
Nc1ncnc2c1nc(Sc1ccc(Cl)cc1)n2[C@H]1OC2COP(=O)(O)O[C@@H]2C1O (stereo not given in full),4.44%,
O=C(O)C1CCCNC1 (stereo not given),-1.35%,
CC[C@@H]1Cc2cc(O)ccc2C2=C1c1ccc(O)cc1C[C@H]2CC,-3770%,
CCCCCCCCCC(=O)NC(CN1CCOCC1)[C@H](O)c1ccccc1 (stereo not given in full),-0.823%,
COC(=O)C(N)Cc1ccc(Cl)cc1 (stereo not given),3.05%,
CN1CCc2cc(Cl)c(O)cc2[C@@H](c2ccccc2)C1,0.0151%,
c1ccc(C(NCc2cccnc2)(c2ccccc2)c2ccccc2)cc1,-7.8%,
NC(N)=N[C@@H](CCC(=O)O)C(=O)O,9.71%,
O=C(O)/C=C/c1cnc[nH]1,-9.42%,
CCCCCC(O)CCCC(=O)O (stereo not given),0.936%,
COc1cccc(OC)c1OCCNCC1CSc2ccccc2O1 (stereo not given),-6.75%,
OCC1NCC(O)C(O)C1O (stereo not given),0.0946%,
c1ccc(C(NCCNC(c2ccccc2)c2ccccc2)c2ccccc2)cc1,16.6%,
CC1CCN(CC[C@H]2CCCN2S(=O)(=O)c2cccc(O)c2)CC1,8.12%,
O=c1[nH]ccc2c(O)cccc12,,29.9 µM (active)
Cn1ccnc1,2.95%,

SMILES,"activity change, negative = inhibition",Potency
COc1ccccc1N1CCN(CCCCNC(=O)c2ccc3ccccc3c2)CC1,4.82%,
CCCCCCN(CCCCCC)C(=O)Cc1c(-c2ccc(F)cc2)[nH]c2ccccc12,,21.2 µM (active)
Cn1cc(C(=O)OCC2CCN(CCNS(C)(=O)=O)CC2)c2ccccc21,-1.67%,
C[C@@H](NCCc1ccc(O)cc1)[C@@H](O)c1ccc(O)cc1,4.78%,
CCCCOc1cc(CC2CNC(=O)N2)ccc1OC (stereo not given),-3.84%,
C=CC[C@H](N)C(=O)O,1.9%,
CC(C)[C@H](NC(=O)OCc1ccccc1)C(=O)N[C@H](C=O)Cc1ccccc1 (Cbz-Val-Phe-aldehyde),6.55%,
COc1cc2c(CCNC(C)=O)c[nH]c2cc1O,,26.7 µM (active)
COc1ccccc1N1CCN(CCCCN2C(=O)c3ccccc3C2=O)CC1,,23.8 µM (active)
N=C(N)c1ccc(N)cc1,0.699%,
O=C(O)c1cc(=O)cc(C(=O)O)[nH]1,-1.76%,
CC[N+](CC)(CC)CC(=O)Nc1c(C)cccc1C,7.03%,
CC(C)(CO)Cc1cc(C(C)(C)C)c(O)c(C(C)(C)C)c1,-11.6%,
CNc1ncnc2c1ncn2[C@H]1C[C@H](OP(=O)(O)O)[C@@H](COP(=O)(O)O)O1,-2.36%,
COC(=O)[C@H](NC(=O)c1cc(-c2ccccc2)nc2ccccc12)c1ccccc1,,23.8 µM (active)
O=C(O)CCC/C=C\C[C@@H]1[C@@H](/C=C/[C@H](O)C2Cc3ccccc3C2)[C@@H](F)C[C@@H]1O,0.89%,
N#Cc1cc([N+](=O)[O-])c2sc(C(N)=O)[n+]([O-])c2c1,2.85%,
CNC(=O)c1cc2c(cn1)[nH]c1ccccc12,,26.7 µM (active)
COc1ccccc1N1CCN(CCN(C(=O)c2ccc(F)cc2)c2ccccn2)CC1,-2.57%,
C=CCn1c(=O)c2c(nc(-c3ccc(S(=O)(=O)O)cc3)n2C)n(C)c1=O,,2.99 µM (active)
